The subject of experiment [1] is Vero E6 infected with SARS-CoV-2. The experiment in a line: morphology score (similarity to uninfected cells); higher = more like uninfected cells. To be noted: 24 h.
For experiment [2] the test system is unchanged. The experiment in a line: SARS-CoV-2 infection rate relative to infected DMSO; higher = more infection, active = 60 or less. The note with it: 24 h.

SMILES strings stand for the structures.

In experiment [1], `CCc1c2c(nc3ccc(O)cc13)-c1cc3c(c(=O)n1C2)COC(=O)[C@]3(O)CC` (0.833333 µM) had a morphology score of -0.131. For the same molecule, in experiment [2], the SARS-CoV-2 infection rate is 116% (inactive).

Turning to `Cc1ccc(CCCO)c(NCc2ccc3nc(NCCCN4CCOCC4)n(Cc4nc(C)ccc4O)c3c2)c1` (10 µM), in experiment [1], the morphology score is 0.227. Further, in experiment [2], the SARS-CoV-2 infection rate is 96.5% (inactive).

With `CCc1nc(-c2cccc(C)c2)c(-c2ccnc(NC(=O)c3ccccc3)c2)s1` (10 µM), in experiment [1], the morphology score was 0.171. Moreover, in experiment [2], the SARS-CoV-2 infection rate is 104% (inactive).

With `CCCCCCCCCCC(CO)CCCCCCCC` (stereo unspecified) [2-octyldodecan-1-ol] (10 µM), in experiment [1], the morphology score came to 0.0425. Moreover, the SARS-CoV-2 infection rate in experiment [2] was 110% (inactive).

In experiment [1], `O=C(O)CNC(=O)c1nc(Cl)c2ccccc2c1O` (10 µM) returned a morphology score of 0.17. In addition, the SARS-CoV-2 infection rate in experiment [2] was 102% (inactive).

Take `Cc1cn([C@H]2O[C@@H](CO)[C@H](O)[C@H]2F)c(=O)[nH]c1=O` [clevudine] (10 µM): in experiment [1], the morphology score is -0.0291. In experiment [2], the SARS-CoV-2 infection rate was 107% (inactive).

`N#Cc1cc(F)cc(-c2nc(-c3ccc(F)cn3)no2)c1` (10 µM) had a morphology score in experiment [1] of 0.136. Besides, in experiment [2], the SARS-CoV-2 infection rate is 89% (inactive).

Take `CNC(=O)c1ccc2cc([C@@]3(O)CCn4cncc43)ccc2c1` [orteronel] (10 µM): the morphology score in experiment [1] amounted to 0.0827. Besides, the SARS-CoV-2 infection rate in experiment [2] is 106% (inactive).

In experiment [1], `CCCCCCCCCCCC[N+](C)(C)CCOc1ccccc1` [domiphen] (10 µM) yielded a morphology score of 0.0254. Besides, the SARS-CoV-2 infection rate in experiment [2] was 87% (inactive).

In experiment [1], `CN(C)CCCCC(=O)Nc1ccc(NC(=S)NC(=O)c2ccc(C(C)(C)C)cc2)cc1` [tenovin-6] (0.833333 µM) yielded a morphology score of -0.102. The SARS-CoV-2 infection rate in experiment [2] is 86% (inactive).

For the molecule `O=C1CN2Cc3c(ccc(Cl)c3Cl)N=C2N1` [anagrelide] (10 µM), in experiment [1], the morphology score was 0.142. For the same molecule, the SARS-CoV-2 infection rate in experiment [2] was 112% (inactive).

The molecule `CCOC(=O)c1cncn1[C@H](C)c1ccccc1` [etomidate] (10 µM) displayed a morphology score in experiment [1] of -0.0479. Further, the SARS-CoV-2 infection rate in experiment [2] was 110% (inactive).

Molecule `CCCCCCCCCCC(C)(C)C(=O)Nc1c(OC)cc(OC)cc1OC` (10 µM) showed a morphology score in experiment [1] of -0.024. Further, the SARS-CoV-2 infection rate in experiment [2] is 111% (inactive).

Molecule `CC1COc2c(N3CCN(C)CC3)c(F)cc3c(=O)c(C(=O)O)cn1c23` (stereo unspecified) [ofloxacin] (10 µM) showed a morphology score in experiment [1] of 0.0901. Besides, the SARS-CoV-2 infection rate in experiment [2] is 104% (inactive).

Regarding `COc1ccc(CN(C(=O)[C@@H](N)Cc2c(C)cc(C(N)=O)cc2C)[C@@H](C)c2ncc(-c3ccccc3)[nH]2)cc1C(=O)O` [eluxadoline] (10 µM), the morphology score in experiment [1] worked out at 0.15. In addition, the SARS-CoV-2 infection rate in experiment [2] was 117% (inactive).

In experiment [1], `CCCCCCCCCCCCCCCC(=O)C(F)(F)F` (10 µM) gave a morphology score of 0.158. The SARS-CoV-2 infection rate in experiment [2] was 97% (inactive).

In experiment [1], `C#C[C@]1(O)CC[C@H]2[C@@H]3CCc4cc(O)ccc4[C@H]3CC[C@@]21C` (10 µM) yielded a morphology score of 0.128. In experiment [2], the SARS-CoV-2 infection rate was 102% (inactive).

On to `CC(C(=O)O)c1ccc2c(c1)[nH]c1ccc(Cl)cc12` (stereo unspecified) [carprofen] (10 µM), for which, in experiment [1], the morphology score was -0.0165. Further, the SARS-CoV-2 infection rate in experiment [2] was 108% (inactive).

In the case of `CC(C)CC(N)=O` [isovaleramide] (10 µM), the morphology score in experiment [1] was 0.0817. In experiment [2], the SARS-CoV-2 infection rate was 104% (inactive).

On to `CC(C)c1c2cc(-c3ccnc(N[C@H]4CC[C@H](NC5CCOCC5)CC4)n3)ccc2nn1C` (0.833333 µM), for which the morphology score in experiment [1] turned out to be 0.108. Also, the SARS-CoV-2 infection rate in experiment [2] is 90.5% (inactive).

In experiment [1], `Oc1ccc(Cl)cc1` [parachlorophenol] (10 µM) displayed a morphology score of 0.063. Also, the SARS-CoV-2 infection rate in experiment [2] was 98% (inactive).

Consider `CCN(c1ccccc1)c1cc(=NC)n(C)c(C)n1` (10 µM), for which the morphology score in experiment [1] is 0.203. The SARS-CoV-2 infection rate in experiment [2] was 94% (inactive).

In turn, `Cc1c(O)cccc1C(=O)N[C@@H](CSc1ccccc1)[C@H](O)CN1C[C@H]2CCCC[C@H]2C[C@H]1C(=O)NC(C)(C)C` [nelfinavir] (10 µM) returned a morphology score in experiment [1] of 0.722. Besides, the SARS-CoV-2 infection rate in experiment [2] was 47.5% (active).

`COc1cc2c(cc1OC)C(=O)C(CC1CCN(Cc3ccccc3)CC1)C2` (stereo unspecified) [donepezil] (10 µM): the morphology score in experiment [1] was 0.153. Besides, the SARS-CoV-2 infection rate in experiment [2] was 100% (inactive).

Regarding `CC(C)NCC(O)c1ccc2ccccc2c1` (stereo unspecified) [pronethalol] (10 µM), in experiment [1], the morphology score is -0.0652. For the same molecule, the SARS-CoV-2 infection rate in experiment [2] is 104% (inactive).

Turning to `Nc1nc(O)c2ncn(CCC(CO)CO)c2n1` [penciclovir] (10 µM), the morphology score in experiment [1] is 0.0743. In addition, in experiment [2], the SARS-CoV-2 infection rate was 93.5% (inactive).

In experiment [1], `O=C(O)[C@H](Cc1ccc(Nc2nccc3ccncc23)cc1)NC1=C(Br)C(=O)C12CCCCC2` (10 µM) displayed a morphology score of 0.0401. Also, the SARS-CoV-2 infection rate in experiment [2] is 98% (inactive).

The molecule `COCc1c(-c2ccc(NC(=O)Nc3cc(C(F)(F)F)ccc3F)c(F)c2)c2c(N)ncnn2c1CN1CCOCC1` (0.833333 µM) showed a morphology score in experiment [1] of 0.227. Besides, in experiment [2], the SARS-CoV-2 infection rate was 96.5% (inactive).

`O=C1C[C@@H]2OCC=C3CN4CC[C@]56c7ccccc7N1[C@H]5[C@H]2[C@H]3C[C@H]46` [strychnine] (10 µM) gave a morphology score in experiment [1] of 0.314. The SARS-CoV-2 infection rate in experiment [2] was 90% (inactive).

As to `CC(C)(C)C(=O)CN1C(=O)[C@H](NC(=O)Nc2cccc(C(=O)O)c2)CN(C2CCCCC2)c2ccccc21` [nastorazepide] (10 µM), in experiment [1], the morphology score was -0.0136. Moreover, the SARS-CoV-2 infection rate in experiment [2] was 104% (inactive).

In experiment [1], `C[C@H](N)[C@H](O)c1cccc(O)c1` [metaraminol] (10 µM) registered a morphology score of -0.0578. Moreover, the SARS-CoV-2 infection rate in experiment [2] is 104% (inactive).

Molecule `CC(C)CCN1c2nc(Nc3cc(F)c(O)c(F)c3)ncc2N(C)C(=O)[C@@H]1C` (0.833333 µM) showed a morphology score in experiment [1] of 0.164. The SARS-CoV-2 infection rate in experiment [2] was 106% (inactive).

Consider `Cc1ccc(Cl)c(OCC(O)CNC(C)(C)C)c1` (stereo unspecified) [bupranolol] (10 µM), for which, in experiment [1], the morphology score was -0.00864. Further, the SARS-CoV-2 infection rate in experiment [2] is 111% (inactive).
